The values that follow come from PubChem BioAssay AID1347165 (National Center for Advancing Translational Sciences (NCATS), 2019).

Molecules are shown by their SMILES. Screen size: about 220,000 compounds; about 5,700 (2.6%) were called active. A call without a number means that no potency is given here. Roughly 18% stayed inconclusive and do not appear here. Calls come from the whole dose curve; as a rule, active = well fitted inhibition curve with a large enough effect; inconclusive = small, poorly fitted or top-dose-only effect; inactive = no such curve, though single readings can be large or run the other way. The sample as a whole holds a higher share of actives than the screen did.
Potency is the fitted concentration of half-maximal effect.

Sequence of Lysine-specific demethylase 5B (Homo sapiens) (Q9UGL1 whole entry, looked up): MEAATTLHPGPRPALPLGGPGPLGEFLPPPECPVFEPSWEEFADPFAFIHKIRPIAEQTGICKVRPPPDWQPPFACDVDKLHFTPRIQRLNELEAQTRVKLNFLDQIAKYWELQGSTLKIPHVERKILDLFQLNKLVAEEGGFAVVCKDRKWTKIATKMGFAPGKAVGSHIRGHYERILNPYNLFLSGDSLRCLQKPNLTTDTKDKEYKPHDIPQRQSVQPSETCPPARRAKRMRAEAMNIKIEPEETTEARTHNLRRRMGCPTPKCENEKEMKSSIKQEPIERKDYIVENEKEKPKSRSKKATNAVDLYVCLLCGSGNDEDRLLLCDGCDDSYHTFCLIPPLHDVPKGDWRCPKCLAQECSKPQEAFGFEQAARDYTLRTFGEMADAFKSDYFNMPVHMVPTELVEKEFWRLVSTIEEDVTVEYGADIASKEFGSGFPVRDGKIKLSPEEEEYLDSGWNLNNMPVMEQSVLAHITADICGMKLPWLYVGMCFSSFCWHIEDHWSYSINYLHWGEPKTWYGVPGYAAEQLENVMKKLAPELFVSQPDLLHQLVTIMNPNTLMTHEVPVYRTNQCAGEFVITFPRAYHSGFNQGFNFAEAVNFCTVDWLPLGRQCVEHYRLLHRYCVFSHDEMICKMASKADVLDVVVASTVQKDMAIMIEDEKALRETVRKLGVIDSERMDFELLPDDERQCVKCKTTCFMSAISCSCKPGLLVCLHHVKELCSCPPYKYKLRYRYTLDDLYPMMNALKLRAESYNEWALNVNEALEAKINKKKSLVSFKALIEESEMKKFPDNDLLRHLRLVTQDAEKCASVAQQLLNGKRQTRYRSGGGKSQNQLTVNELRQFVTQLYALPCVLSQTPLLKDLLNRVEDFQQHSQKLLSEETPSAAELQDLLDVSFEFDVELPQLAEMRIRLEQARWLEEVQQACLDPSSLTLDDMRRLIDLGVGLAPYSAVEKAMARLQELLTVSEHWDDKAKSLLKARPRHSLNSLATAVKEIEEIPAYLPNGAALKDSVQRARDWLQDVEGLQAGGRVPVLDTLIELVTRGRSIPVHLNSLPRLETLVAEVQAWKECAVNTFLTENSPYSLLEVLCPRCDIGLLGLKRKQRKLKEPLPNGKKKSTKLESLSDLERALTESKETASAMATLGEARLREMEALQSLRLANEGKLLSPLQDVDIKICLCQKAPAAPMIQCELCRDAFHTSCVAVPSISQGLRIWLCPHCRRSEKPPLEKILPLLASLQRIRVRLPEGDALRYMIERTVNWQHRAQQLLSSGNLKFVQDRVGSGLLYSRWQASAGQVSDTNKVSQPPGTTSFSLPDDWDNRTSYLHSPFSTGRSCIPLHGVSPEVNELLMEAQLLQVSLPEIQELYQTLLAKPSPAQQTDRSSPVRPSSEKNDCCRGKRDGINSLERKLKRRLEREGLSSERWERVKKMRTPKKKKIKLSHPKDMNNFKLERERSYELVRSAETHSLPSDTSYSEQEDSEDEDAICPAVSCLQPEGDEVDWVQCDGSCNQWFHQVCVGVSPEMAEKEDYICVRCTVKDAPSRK

The target of this assay is Lysine-specific demethylase 5B (Homo sapiens) (UniProt Q9UGL1). Nature of the assay: Primary screen for KDM5B Histone Demethylases FDH-coupled qHTS. Note: nearly all actives have a fitted effect of over 70% in size. The settings on record: FDH-coupled NADH fluorescence (FDH is formaldehyde dehydrogenase); series mostly up to 57.7 µM. The gist of the method:
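Compound dilutions met 200 nM (final) KDM5BΔAP for 10 min at room temperature before substrate addition. The substrate mix held 12.5 µM H3K4me3 with cofactors 25 µM α-ketoglutarate and 50 µM Fe²⁺. NADH signal gain over 30 min defined activity.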
On the technique in general: qHTS replaces the single test concentration by a dilution series.
Consider `CCCNC(=O)C(NC(=O)c1cccc(OC)c1)C1CCN(C(=O)c2ccccc2F)CC1` (stereo not drawn), for which the Potency result was “inactive”. Under `COc1ccc2cc(-c3[nH]ncc3CN3CCN(c4cccc(C)n4)CC3)ccc2c1` stands 28.2 µM (active).

On to `Fc1ccc(Nc2nc(-c3ccccc3F)no2)cc1`, for which the Potency result is “inactive”. The same measure for `CN(CC(=O)Nc1ccc2c(c1)OC1(CCCCC1)O2)Cc1cccs1`: “inactive”; for `CN(C)CCN(Cc1ccc(Cl)cc1)C(=O)c1ccncc1`: “inactive”; for `CCNCc1ccccc1C(F)(F)F`: “inactive”. Turning to `CN(C(=O)Cn1c(=O)n(C)c(=O)c2sccc21)c1ccccc1`, the Potency entry was “inactive”.

Turning to `O=C(Nc1ccccc1)N1CCc2nc(-c3ccccc3)nc(-c3ccc(Cl)cc3)c2C1`, the Potency entry is “inactive”. Under `COc1ccc(-c2cc3c(=O)n(CCNC(=O)c4ccc(OC)cc4OC)ccn3n2)cc1` stands 35.5 µM (active); under `Cc1cc(C)nc(NC(=O)Nc2ccc(C)c(F)c2)c1`, “inactive”; under `CC(c1nc(-c2cccs2)no1)N(C)Cc1ccc(F)cc1F` (stereo not drawn), “inactive”.

For `COc1ccc(-c2c(NC(=O)C(C)C)oc3c(C)cccc3c2=O)cc1`, the Potency entry is “inactive”. Under `COCC(=O)N(C1CCOCC1)C1CCN(C(=O)c2cccc(OC)c2)CC1` stands “inactive”; under `COc1ccc(OC)c(C2C3=C(CC(C)(C)CC3=O)Nc3nc(-c4cccc(C)c4)nn32)c1` (stereo not drawn), “inactive”; under `Cc1ccc(-c2nc(C3CC(=O)N(c4ccc(Cl)cc4)C3)no2)cc1C` (stereo not drawn), “inactive”. The same measure for `O=c1cc(-c2cccnc2)oc2c(-c3cccc(CO)c3)nccc12`: 35.5 µM (active); for `CNS(=O)(=O)c1ccc(NC(=O)Nc2ccc3c(c2)OCO3)cc1`: “inactive”; for `COc1ncccc1Nc1ncc(-c2ccccc2)c2c1OCC2`: “inactive”. The same measure for `Cc1nc2cc(C(=O)Nc3ccc(N(C)C)cc3)ccc2n1-c1ccccc1`: “inactive”; for `Cc1ccc(N2CCN(C(C(=O)O)c3c[nH]c4cc(NC(=O)C(C)C)ccc34)CC2)c(C)c1` (stereo not drawn): “inactive”; for `C=C(Br)CN1CCCC1`: “inactive”. As to `CCCCCC1CC(COc2ccccc2)OC1=O` (stereo not drawn), the Potency entry was “inactive”. Under `COc1ccc(C(=O)N[C@H](C(=O)NCc2ccccc2)C(C)C)cc1` stands “inactive”. Under `CC(C)CNC(=O)NCC1Cn2cccc2C(=O)N1Cc1ccccc1` (stereo not drawn) stands “inactive”.

For `Cc1ccc(C(=O)N2CCC3(CC2)NC(=O)N(Cc2ccc(F)cc2)C3=O)cc1`, the Potency result is “inactive”. Under `C=CCNC(=O)c1ccc2ccnn2c1` stands 31.6 µM (active). Regarding `CC(=O)Oc1ccc(C(=O)Nc2ccc(O)c(-c3nc4ccccc4o3)c2)cc1`, the Potency entry is “inactive”. Under `O=C(NC1CCCN(c2cc(-c3ccc(Cl)cc3)[nH]n2)C1)c1ccccc1F` (stereo not drawn) stands “inactive”.
